Test results published in the supplement of paper PMC3334620.
Over roughly 33,000 sequences, “E-score (-0.5 to 0.5)” has its median near -0.0059; the highest 2% begin near 0.26. The sample holds the highest values, similar sequences and a random draw of the others, so the mix is not that of the screen.

What follows are sequences tested against T1, Cin5 (UniProt P40917) (assay: PBM E-score (8-mer binding enrichment) (E-score (-0.5 to 0.5)); higher = stronger / more preferred TF binding). Details: protein concentration: 100 nM; construct: GST-full length.
T1 sequence: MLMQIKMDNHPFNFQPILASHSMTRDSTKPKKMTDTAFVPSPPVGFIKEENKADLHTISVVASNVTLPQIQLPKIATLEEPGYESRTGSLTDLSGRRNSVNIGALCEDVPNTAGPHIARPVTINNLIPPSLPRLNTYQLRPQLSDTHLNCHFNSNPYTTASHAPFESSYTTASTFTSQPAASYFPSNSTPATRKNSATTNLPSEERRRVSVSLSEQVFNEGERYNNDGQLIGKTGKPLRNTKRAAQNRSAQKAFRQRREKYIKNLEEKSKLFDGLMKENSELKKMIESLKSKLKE
Method: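 Universal 'all 10-mer' protein binding microarrays (Agilent AMADID 015681) probed with GST-tagged S. cerevisiae TFs (full-length or DBD) made by in vitro transcription/translation (PURExpress), about 100-200 nM. Bound TF was detected with fluorescent anti-GST. Each ungapped 8-mer (which stands for itself and its reverse complement) is scored by the PBM enrichment score (E-score), a modified Wilcoxon-Mann-Whitney statistic from -0.5 to +0.5, computed with the Universal PBM Analysis Suite. Scale: above 0.35 generally sequence-specific binding.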

| Sequence | PBM E-score |
| --- | --- |
| AGATTGAA | 0.0552 |
| CCGCGCGG | 0.307 |
| ATGTCCAA | 0.0429 |
| CAATAACA | 0.193 |
| ACACGTAG | -0.151 |
| ATAAATTC | 0.0845 |
| CACGTAAG | 0.288 |
| CTCTATAC | -0.0333 |
| TATAACAA | 0.295 |
| CCTTTGTC | -0.0179 |
| GGATGCAA | -0.0522 |
| CTTTGCCC | -0.199 |
| TACAATCA | 0.152 |
| TAGTATCA | 0.296 |
| AACGATAT | 0.285 |
| CAATAGGC | -0.0915 |
| GAAAGAAA | 0.283 |
| AATTCACA | 0.258 |
| GTTAATAA | 0.186 |
| CGTGAGTA | 0.0731 |
| GTCTATTA | 0.0891 |
| ATAATTAT | 0.341 |
| CTCTAAAA | -0.125 |
| CTGATGAA | 0.0259 |
| CAATTGGC | 0.165 |
| AAGTCAGC | 0.293 |

| Sequence | PBM E-score |
| --- | --- |
| AGTGATTC | -0.0118 |
| TACCACCA | -0.0388 |
| GGTACGTA | -0.032 |
| ATTTCCCC | 0.0813 |
| ACGCAGTA | -0.15 |
| GTGGAAGA | -0.192 |
| CTATATTC | 0.0546 |
| CTTACCAC | 0.0364 |
| TATATCAA | 0.196 |
| AAAGCATC | 0.134 |
| CTAAATCA | 0.00062 |
| AAATAATG | 0.21 |
| CTTATTCA | 0.142 |
| CCTCAATA | -0.0429 |
| CTGGACCA | -0.148 |
| CTGCTTAC | 0.402 |
| GGCAACCA | -0.0499 |
| AATATAGT | 0.315 |
| AATTTCCG | 0.18 |
| CCCGTAAC | -0.0624 |
| CCACCGGA | 0.0953 |
| CAACATAG | 0.0889 |
| GATTCACA | 0.0537 |
| ACATAAGT | 0.195 |
| CTTATCAC | 0.0488 |
| ATATTTTC | 0.31 |

| Sequence | PBM E-score |
| --- | --- |
| CAGTATGC | 0.0107 |
| CGAACAAA | 0.272 |
| CGATGTAA | 0.102 |
| AAATATAA | 0.203 |
| AATGGCTA | 0.274 |
| ATATTGAG | 0.266 |
| AGACAGAC | 0.192 |
| CAACCGCA | 0.0315 |
| CTGTGACC | 0.0399 |
| CTTACCGA | 0.0713 |
| GAGTATTA | 0.178 |
| ACCTTACA | -0.0412 |
| CAAGCGAA | 0.187 |
| GGCCAGAC | -0.24 |
| ATAGAATA | 0.277 |
| AAACCTGT | 0.0662 |
| ACCATCGG | -0.108 |
| AATAATGG | 0.226 |
| CCTTAGGA | 0.0118 |
| AGATTAAT | 0.218 |
| AGCTGATG | 0.14 |
| GATATTCC | 0.0678 |
| ATTGCTTA | 0.259 |
| GCAAAAGC | -0.0287 |
| AGGGTGTC | -0.136 |
| ATTAATAG | 0.272 |

| Sequence | PBM E-score |
| --- | --- |
| GCCGCGAA | -0.133 |
| CTACTCAG | -0.0922 |
| AGTAATGG | 0.162 |
| CAAATGGA | -0.0888 |
| ATCTGAAT | 0.0915 |
| AAAGCTAC | -0.0407 |
| ATAAGCGC | 0.188 |
| AATCGTCG | 0.14 |
| CCAGCGCA | -0.132 |
| GCTACATA | 0.0756 |
| ACGTCAGT | -0.12 |
| GGGGTTAA | -0.0418 |
| ACCGAAGA | 0.0871 |
| TCATTAAA | 0.353 |
| GCACTACC | -0.00786 |
| AGTAATAT | 0.306 |
| AGTATAAA | 0.282 |
| CATCCCTA | 0.122 |
| GTTACAAA | 0.184 |
| ATTATTAC | 0.305 |
| CGGCTTAA | 0.19 |
| ATTACGTC | 0.371 |
| CGGCATGA | 0.123 |
| GGGTCACC | -0.297 |
| AACTCGGC | 0.121 |
| ATTATTCG | 0.288 |

| Sequence | PBM E-score |
| --- | --- |
| ATGTTTTC | 0.121 |
| GACAGACA | 0.16 |
| AAGACAAG | -0.0281 |
| ATACAATC | 0.162 |
| CAAGCACA | -0.0819 |
| AACGTAAT | 0.421 |
| AAGCTACC | 0.106 |
| TCTAAACA | -0.115 |
| CAGTTACC | -0.0935 |
| TCGAAGAA | 0.014 |
| GCATCGGC | -0.125 |
| GTATATTA | 0.219 |
| GGTAATGA | 0.153 |
| AACTATAA | 0.195 |
| GATTAATC | 0.145 |
| GATGATTA | 0.23 |
| ACGCTTAG | 0.0472 |
| CTTGCGTC | -2e-05 |
| ATCGTAAC | 0.0852 |
| CTTACATA | 0.358 |
| CTAATAAA | 0.164 |
| AGAAGGAC | -0.211 |
| CGCGCTTA | 0.297 |
| CTTAGTGA | 0.0718 |
| GGTATTTA | 0.0824 |
| GGAAGCGA | 0.0828 |

| Sequence | PBM E-score |
| --- | --- |
| TACTAATA | 0.193 |
| ATAATCGA | 0.178 |
| TCTAATAA | 0.0206 |
| CGGCCAAG | -0.069 |
| CTGTCAGC | 0.148 |
| TATAGTCA | 0.0921 |
| CTGCAAAC | -0.149 |
| AGCATCTA | 0.00891 |
| CACGTAAA | -0.0217 |
| CCGGCTTC | 0.0218 |
| AAAACTAT | 0.2 |
| AAATATAC | 0.178 |
| CATTAGTC | 0.0189 |
| AATACAAA | 0.342 |
| AGCTATTG | 0.01 |
| CAATAATG | 0.0624 |
| ATTATGCA | 0.118 |
| ATGCGCAT | 0.332 |
| AGTCGGCA | -0.0519 |
| CATAGCCC | -0.222 |
| ACTATTAT | 0.137 |
| CAGCTATC | -0.0573 |
| GAGCGGGA | -0.0794 |
| ACGGCAAT | 0.273 |
| ATTCCGCC | 0.215 |
| GAATGATC | -0.046 |

| Sequence | PBM E-score |
| --- | --- |
| AGATCACT | 0.112 |
| CCGGGACG | -0.162 |
| GTAGACCA | -0.101 |
| GTAGTAAA | 0.149 |
| AGGAACGA | -0.244 |
| CATAAATG | -0.125 |
| CATATTAG | 0.16 |
| AAGGTCGA | 0.146 |
| TCGATTAA | 0.267 |
| CATAAGGG | 0.1 |
| CTTAGGTC | -0.0156 |
| ATAAATAA | 0.321 |
| ACCACCCT | -0.163 |
| AGTAATTG | 0.132 |
| ATAGTCAC | 0.129 |
| ATATTGAT | 0.249 |
| ATCCCGCA | 0.135 |
| AATCGCTG | -0.0284 |
| ATGACGTA | 0.338 |
| GCAACATA | 0.0111 |
| ATAGTAAC | 0.182 |
| TAACATAA | 0.317 |
| ATTAGGTC | 0.271 |
| AGTAAGCC | 0.216 |
| AATACTGT | 0.258 |
| AACAATAT | 0.345 |

| Sequence | PBM E-score |
| --- | --- |
| AATCCGGA | 0.234 |
| AGGCCAGA | -0.0898 |
| CTTATCAA | 0.278 |
| AGGCTTAG | 0.0724 |
| ATACGCAA | 0.217 |
| CCCCGCGA | 0.05 |
| ACGTTGCT | 0.188 |
| CCGGCGTC | -0.0574 |
| ATAGACGC | 0.122 |
| GTCACGCA | 0.0339 |
| GTAGATAC | 0.0747 |
| ATTGGTGC | 0.134 |
| CCGCGGAA | 0.272 |
| ACCAACGC | -0.0288 |
| CTAATCCA | 0.219 |
| ACCAATAC | 0.104 |
| ATCAATTG | 0.232 |
| CTTCAGTA | 0.0297 |
| CATACATA | 0.213 |
| CTCCAGGA | -0.221 |
| TCACATAA | 0.31 |
| AACGGGAG | -0.0138 |
| AATCAACA | 0.348 |
| CCACTAAC | 0.0063 |
| ACGTCATG | 0.228 |
| ACTTCATC | -0.0118 |

| Sequence | PBM E-score |
| --- | --- |
| CGGAACAA | 0.302 |
| GCAATATA | 0.185 |
| CCCCGGGC | -0.282 |
| ACATAATC | 0.445 |
| GGCATCTA | -0.0103 |
| AATGTAAG | 0.319 |
| CTCGATTC | 0.119 |
| ACGAGGTA | 0.0339 |
| AGCGCCCA | -0.243 |
| GGAGGGGA | -0.0844 |
| ATATCATA | 0.288 |
| GTACTTCA | 0.279 |
| TACCCATA | 0.0256 |
| CGCTTAGC | -0.0166 |
| ATAATATA | 0.345 |
| ATAACATC | 0.189 |
| GAATCGCA | -0.0879 |
| ATGTAATG | 0.193 |
| ATTACATG | 0.297 |
| GATACTGA | 0.124 |
| CATCAAAC | 0.0949 |
